Mdm2-MdmX inh = inhibitors of human Mdm2-MdmX association, primary screen, cell-based, luminescence, split luciferase, SaOS-2, uHTS; SaOS-2 split-luciferase Mdm2/MdmX complementation; inhibition, % at 8 µM; 330,000 tested, 3% active; AID 485346, 2010;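 active = inhibition of at least 50% at 8 µM in the primary screen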
Target sequence (O15151 whole entry, looked up): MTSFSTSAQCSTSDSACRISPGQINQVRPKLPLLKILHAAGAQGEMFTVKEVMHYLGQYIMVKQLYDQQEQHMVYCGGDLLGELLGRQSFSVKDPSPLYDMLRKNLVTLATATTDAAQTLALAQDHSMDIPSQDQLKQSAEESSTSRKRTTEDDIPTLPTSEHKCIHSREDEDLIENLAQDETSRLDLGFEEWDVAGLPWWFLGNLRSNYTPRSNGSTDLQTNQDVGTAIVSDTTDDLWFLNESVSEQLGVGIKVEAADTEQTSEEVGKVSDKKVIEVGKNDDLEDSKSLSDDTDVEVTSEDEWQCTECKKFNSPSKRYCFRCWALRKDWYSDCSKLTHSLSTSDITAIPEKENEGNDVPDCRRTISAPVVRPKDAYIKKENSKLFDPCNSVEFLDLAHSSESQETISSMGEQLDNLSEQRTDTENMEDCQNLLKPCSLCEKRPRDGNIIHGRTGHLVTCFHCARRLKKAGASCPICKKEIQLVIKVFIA
Target sequence (Q00987 whole entry, looked up): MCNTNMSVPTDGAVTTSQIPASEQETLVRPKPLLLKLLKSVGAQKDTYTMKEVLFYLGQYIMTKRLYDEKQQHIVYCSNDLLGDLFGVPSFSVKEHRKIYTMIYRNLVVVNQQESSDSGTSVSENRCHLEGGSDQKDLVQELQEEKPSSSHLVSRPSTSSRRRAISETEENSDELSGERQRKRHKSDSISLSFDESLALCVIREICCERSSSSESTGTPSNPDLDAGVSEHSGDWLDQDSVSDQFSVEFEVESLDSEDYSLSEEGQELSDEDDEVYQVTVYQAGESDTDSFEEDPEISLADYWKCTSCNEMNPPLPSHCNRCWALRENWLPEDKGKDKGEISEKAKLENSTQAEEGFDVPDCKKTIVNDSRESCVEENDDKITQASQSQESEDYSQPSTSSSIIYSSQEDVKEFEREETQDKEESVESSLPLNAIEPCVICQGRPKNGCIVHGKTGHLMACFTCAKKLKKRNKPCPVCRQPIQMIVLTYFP
CSC inhib = cancer stem cell viability inhibitors, primary screen, luminescence; cancer stem cell-like cells viability; inhibition, % at 7.5 µM; 300,000 tested, 1.1% active; AID 2717, 2010; in the data active = inhibition above about 75%; tested in HMLE shEcad cells
Calb FLC = C. albicans growth inhibition with fluconazole, primary screen, CaCi-2 strain, Alamar Blue fluorescence | C. albicans CaCi-2 (fluconazole-resistant clinical isolate) + fluconazole, 48 h | 300,000 tested, 0.57% active | growth inhibition, % (concentration not given with the values);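 active = growth inhibition above about 58% in most replicates, limit read from the data, passing the limit was not always enough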;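 note: all wells also contain fluconazole at 8 µg/ml as a sub-toxic cotreatment; 0% = median of DMSO wells and 100% = median of geldanamycin control wells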
Beta apoptosis = inhibitors of cytokine-induced beta cell apoptosis, primary screen, luminescence | 300,000 tested, 0.8% active | protection from apoptosis, % (concentration not given with the values) | INS-1E cytokine-induced death, ATP luminescence, 48 h; percent of positive-control rescue, neutral wells zero;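 active = Every replicate reaches about 75%, or at least half do and their mean reaches it too, limit read from the data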;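 note: 0% = cytokine-treated negative control wells and 100% = positive control rescue; higher means more ATP so stronger rescue from cytokine killing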
SKKanGAS inh = S. pyogenes SKKanGAS growth inhibitors in kanamycin, primary screen, streptokinase expression inhibitor project, SKKanGAS strain, BacTiter-Glo luminescence; 6 h; inhibition, % at 7.5 µM; 300,000 tested, 1.3% active;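 active = mean replicate score, as percent of positive control median, at least 50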;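 note: strain carries kanamycin resistance gene driven by streptokinase promoter and grows in 40 µg/ml kanamycin; loss of luminescence reflects streptokinase promoter inhibition or plain growth inhibition; 0% = median of DMSO wells and 100% = positive control at its reference dose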
MPTP inh = mitochondrial permeability transition pore inhibitors, primary screen, biochemical, isolated mouse mitochondria, absorbance; Ca2+ swelling absorbance, 30 min; inhibition, % at 10 µM; 360,000 tested, 1.4% active;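 active = inhibition of 50% or more, scaled per plate between neutral and stimulator controls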;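 note: 0% = DMSO wells given calcium and 100% = 1 mM EGTA wells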
* = called active by the depositor; · = no result given. Rows were chosen to be rich in hits. Some 5.4% of all compounds tested hit in one or more screens of this group.

SMILES	Mdm2-MdmX inh	CSC inhib	Calb FLC	Beta apoptosis	SKKanGAS inh	MPTP inh
CN(C)C(CNC(=O)c1ccc2nccnc2c1)c1ccco1 (configuration not stated)	-18	-6	·	-4	·	0
O=C1/C(=C/c2cccnc2)SC(=NCc2ccccc2)N1Cc1ccccc1	14	·	-8	-5	54*	2
COC(=O)c1c(-c2ccc(S(C)(=O)=O)cc2)sc2cc(OC)ccc12	-27	19	·	-2	·	2
CC(=O)OCC1=C(C(=O)O)N2C(=O)C(NC(=O)CCn3nc(C(F)(F)F)c(Br)c3C3CC3)C2SC1 (configuration not stated)	16	0	7	-7	110*	20
Cn1ncc(Cl)c1C(=O)NNC(=O)Nc1cccc2ccccc12	17	-5	110*	-6	·	2
Cc1ccc(CN2CCSc3ccc(C(=O)NCc4ccco4)cc32)cc1	30	84*	-4	-6	-13	7
COc1ccc(-c2cc(C(F)(F)F)c3c(n2)sc2c(O)cc(=O)[nH]c23)c(OC)c1	-7	52	0	5	55*	6
O=C(NC(NC(=S)Nc1ccccc1C(=O)O)C(Cl)(Cl)Cl)c1ccccc1 (configuration not stated)	-35	1	8	2	-2	6
Cc1ccc(/C=C/c2ccc(=O)n(Cc3ccccc3Cl)n2)cc1	20	24	23	1	69*	2
O=C1CC(c2ccccc2)=NN1c1ccccc1	·	·	·	·	·	7
O=C(N/N=C/c1cc(Cl)cc([N+](=O)[O-])c1O)c1cccc(S(=O)(=O)N2CCOCC2)c1	29	·	·	·	·	0
C/C(=N\NC(=O)C(=O)Nc1cccc(Cl)c1)c1ccncc1	-6	36	-1	81*	-1	16
Cc1nc(-c2ccccc2)sc1C(=O)/C=C/c1ccc(Cl)cc1	35	94*	-2	2	-10	5
O=C(NCc1ccco1)c1cc2ccc(O)cc2oc1=O	29	20	-2	7	60*	0
COc1ccccc1OCCC(=O)O	-16	7	3	-1	1	1
Cc1ccc(NC(=O)CN2C(=O)S/C(=C/c3ccc(-c4cc(C(=O)O)ccc4C)o3)C2=O)cc1C	5	·	18	6	85*	3
O=Nc1c(O)n(Cc2ccccc2)c2ccccc12	23	-15	-19	-9	-3	1
O=c1c2cc(Cl)ccc2nc(-c2ccccc2)n1O	24	-5	3	-8	26	-2
Cc1c(Cl)cccc1Nc1nc(N)nc(CN2CCc3ccccc3C2)n1	16	18	1	2	80*	-2
COc1ccc(CN2C(=O)Cc3c2nc(N)c2c(N)nc(N4CCCCC4)c(C#N)c32)cc1	-6	·	-5	-1	11	·
O=C1NC(=O)C(=O)N1	9	-5	·	3	·	-4
Cc1ccccc1-n1c(-c2ccc3ccccc3n2)n[nH]c1=S	-8	-7	-1	0	36	2
COC(=O)C1(C(C[N+](=O)[O-])c2ccc(C)cc2)C(=O)NCC1c1ccco1 (configuration not stated)	14	-20	0	-6	64*	4
CC(=O)Nc1ccc(NC(=O)c2cc([N+](=O)[O-])cc([N+](=O)[O-])c2)cc1	-11	-11	3	0	9	0
O=C(CNC(=O)c1ccccc1Br)NCC(c1ccco1)N1CCCCC1 (configuration not stated)	·	·	·	·	·	0
FC(F)(F)c1cc(CCN2C(=S)NC[C@@H]2CC2CCCCC2)cc(C(F)(F)F)c1	15	97*	-4	7	68*	0
O=C(c1cc(COc2c(F)cccc2F)on1)N1CCCCCC1	-16	-5	-3	-7	37	0
COc1ccc(-c2cn(-c3ccc(Cl)cc3)c3[n+]2CCCCC3)cc1	22	17	-21	100*	-15	4
COc1cccc2sc(Nc3nc(-c4ccccn4)cs3)nc12	43	·	-38	111*	100*	6

Bioassay records from PubChem BioAssay.
